Shown are actives, neighbours in structure and some others; about 1.1% of the full set was active somewhere.
PGK inhibitor – qHTS Assay to Find Inhibitors of Phosphoglycerate Kinase; Potency, µM (titrated, usually from 57.5 µM), most hits filed as inhibitors; hit rate 0.043% among 380,000; AID 602233, 2012; PGK/GAPDH coupled, Kinase-Glo luminescence, 60 min; also: nearly all actives have a fitted effect of over 60% in size
Target sequence (P07378 whole entry, looked up): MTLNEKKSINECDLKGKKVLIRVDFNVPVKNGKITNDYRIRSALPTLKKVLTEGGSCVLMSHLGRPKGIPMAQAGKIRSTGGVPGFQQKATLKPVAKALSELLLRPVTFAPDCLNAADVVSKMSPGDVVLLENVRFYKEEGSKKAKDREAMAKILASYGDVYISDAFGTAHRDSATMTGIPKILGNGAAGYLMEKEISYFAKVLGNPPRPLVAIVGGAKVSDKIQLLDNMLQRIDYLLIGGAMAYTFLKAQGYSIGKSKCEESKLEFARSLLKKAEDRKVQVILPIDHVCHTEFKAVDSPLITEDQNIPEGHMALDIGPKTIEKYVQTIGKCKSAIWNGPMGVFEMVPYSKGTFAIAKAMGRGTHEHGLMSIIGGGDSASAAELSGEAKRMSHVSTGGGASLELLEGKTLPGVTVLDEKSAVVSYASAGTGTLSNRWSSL
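Recombinant glycosomal PGK reaction used 1,3-bisphosphoglycerate generated in-well by GAPDH (100nM final) in 100mM TEA pH 7.6, 5mM MgCl2, 0.01% Tween-20. After 60 minutes at room temperature, ATP was read by Kinase-Glo Plus luminescence end-point.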
Pin1 inhibitor – qHTS Assay to Find Inhibitors of Pin1; Pin1 FP peptide displacement, HiFluor488, 10 min; Potency, µM (titrated, usually from 115 µM), actives largely listed as inhibitors; Peptidyl-prolyl cis-trans isomerase NIMA-interacting 1 (Homo sapiens), Q13526; hit rate 0.009% among 390,000; active = well fitted inhibition curve with a large enough effect in the polarisation, with a control signal flat, not every such curve was filed as active; inconclusive = small, poorly fitted or top-dose-only effect, or effect the other way, or a change in a side signal; inactive = no such curve, though single readings can be large or run the other way; the % refers to the polarisation
Target sequence (Q13526 whole entry, looked up): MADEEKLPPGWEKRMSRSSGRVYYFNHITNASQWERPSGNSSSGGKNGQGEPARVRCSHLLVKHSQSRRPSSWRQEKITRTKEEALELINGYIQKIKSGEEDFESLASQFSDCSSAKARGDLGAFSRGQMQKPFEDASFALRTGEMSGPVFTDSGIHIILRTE
GLS inh – qHTS for Inhibitors of Glutaminase (GLS). AID 624170, 2012. hit rate 0.21% among 410,000. Glutaminase kidney isoform, mitochondrial (Homo sapiens), O94925. GLS enzymatic activity, qHTS titration. Potency, µM (highest dose often 45.5 µM), hits mostly inhibitors
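Read-out is an Amplex red fluorescence increase coupled through glutamate oxidase and HRP, measured before and after 30 min room-temperature incubation. hKGA is in 45 mM KH2PO4 (pH 8.2) with 0.02% Tween-20; glutamine added as 1mM solution.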
VDR inh – Inhibitors of the vitamin D receptor (VDR): qHTS. Vitamin D3 receptor (Homo sapiens), P11473. VDR-SRC2-3 peptide fluorescence polarization, 2 h. Potency, µM, most hits filed as inhibitors. hit rate 0.93% among 400,000. AID 504847, 2011
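Reagent solutions, kept cold and dark, are dispensed first; compounds are then pinned in at 23 nl, plates briefly spun, and incubated 2 h at ambient temperature. Inhibition of VDR–SRC2-3 peptide binding is read by fluorescence polarization.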
Tb PFK inh – qHTS Assay to Find Inhibitors of T. brucei phosphofructokinase | ATP-dependent 6-phosphofructokinase (Trypanosoma brucei brucei), O15648 | T. brucei PFK, ADP-Glo luminescence | Potency, µM (titrated, usually from 57.5 µM), hits mostly inhibitors | hit rate 0.17% among 330,000; also: nearly all actives have a fitted effect of over 60% in size
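PFK 1.25 nM, F6P 0.5 mM, ATP 0.1 mM, 0.1 M TEA pH 8.0, 5 mM MgCl2, 0.01% Tween20, 0.1% BSA; 45 min RT. ADP-Glo readout. qHTS titration up to 57 uM; curves fitted, compounds curve-classed.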
VDR confirm – qHTS for Inhibitors of the vitamin D receptor (VDR): Hit Validation in Primary Screen; shares compounds with VDR inh; VDR-coactivator inhibition assay, qHTS confirmation; Potency, µM, most hits filed as inhibitors; hit rate 89% among 840
VDR FP fluor – qHTS for Inhibitors of the vitamin D receptor (VDR): Hit Validation using a Fluorescein Assay. Potency, µM (series often up to 57.1 µM), most hits filed as inhibitors. hit rate 48% among 840. VDR-coactivator binding, fluorescein fluorescence polarization. AID 602200, 2012. shares compounds with VDR inh
VDR bla – qHTS for Inhibitors of the vitamin D receptor (VDR): Hit Validation using a Beta-Lactamase Assay. shares compounds with VDR inh. VDR beta-lactamase reporter cells, FRET ratio; cells co-treated with VDR agonist LG190178. Potency, µM (doses to about 46.1 µM), usual class: inhibitors. hit rate 23% among 840
VDR cytotox – qHTS for Inhibitors of the vitamin D receptor (VDR): Hit Validation using a Cytotoxicity Assay; shares compounds with VDR inh; cytotoxicity counter-screen, cell viability, qHTS; Potency, µM (titrated, usually from 48.3 µM), most hits filed as cytotoxic; hit rate 18% among 840; AID 602204, 2012; also: nearly all actives have a fitted effect of over 75% in size
Hits are given with their value; – = inactive; ? = inconclusive; · = no result given. Unless noted, calls follow the shape of the dose curve; as a rule, active = well fitted curve in the direction sought with a large enough effect; inconclusive = small, poorly fitted or top-dose-only effect, or another doubt; inactive = no such curve, though single readings can be large; an effect the other way counts as inactive or inconclusive.

SMILES	PGK inhibitor	Pin1 inhibitor	GLS inh	VDR inh	Tb PFK inh	VDR confirm	VDR FP fluor	VDR bla	VDR cytotox
Cc1ccccc1N1CC(=O)N(c2ccccc2C)CC1=O	–	–	–	–	–	·	·	·	·
CCc1ccc2c(c1)/C(=C/C(=O)c1cccs1)C(=O)N2	–	–	–	25.1µM	–	15	8.91µM	?	?
O=C(NCSc1ccccc1)c1ccccc1	–	–	–	–	–	·	·	·	·
C[C@H](C[C@H](N)C(=O)O)C(=O)O	·	·	·	–	·	·	·	·	·
Cc1ccccc1NC(=O)CSc1c(C(C)C)cnc2c1c(=O)n(C)c(=O)n2C	–	–	–	–	·	·	·	·	·
O=C(/C=C/c1cccnc1)c1ccc(F)c(F)c1	–	–	–	45µM	–	?	8.9µM	?	?
Cc1cccn2c(=O)c(/C=C(\C#N)C(=O)NC3CCS(=O)(=O)C3)c(N3CCC(C(N)=O)CC3)nc12 (stereo unspecified)	–	–	–	–	–	·	·	·	·
COc1ccc(N=Cc2nc(-c3ccccc3)oc2OC(=O)c2ccccc2)cc1	–	–	–	39.8µM	–	9.47	?	–	–
COc1ccc(S(=O)(=O)Nc2cc(Sc3ncn[nH]3)c(O)c3ccccc23)cc1	·	?	·	20µM	?	21.2	?	?	18.4µM
COC(=O)CC1=NN(c2ccc(OC)cc2)C(=O)/C1=C\c1ccc(Cl)cc1	–	?	–	40µM	–	21	?	–	–
O=C(/C(=C/c1ccc(Cl)cc1)c1nc2ccccc2[nH]1)c1cccs1	–	–	–	18µM	–	9.5	?	6.5µM	8.2µM
CCN(CC)S(=O)(=O)c1cc(NC(=O)c2ccc3c(c2)NC(=O)C(C)S3)ccc1C (stereo unspecified)	–	–	–	79µM	–	21	?	?	?
CCOc1ccccc1-c1noc(CSc2nnc(-c3ccccc3)n2-c2cccc(C)c2)n1	–	–	–	–	·	·	·	·	·
O=C(NNc1ccccc1[N+](=O)[O-])Nc1ccc(F)cc1F	–	–	–	–	–	·	·	·	·
COc1ccc(-c2cc(N)n(S(=O)(=O)c3c(F)c(F)c(F)c(F)c3F)n2)cc1OC	–	?	–	?	–	5.01	7.08µM	5.8µM	21.2µM
Cc1ccc2nc(N3C(=O)C(O)=C(C(=O)c4ccco4)C3c3ccc(O)cc3)sc2c1 (stereo unspecified)	·	·	·	·	–	·	·	·	·
CC1CCN(S(=O)(=O)c2ccc(NC(=O)[C@@H]3CCCC[C@@H]3C(=O)O)cc2)CC1	–	–	–	–	–	·	·	·	·
O=C(Nc1nnc(COc2ccc(Cl)cc2)s1)c1ccco1	–	–	–	28.2µM	?	4.23	?	–	–
Cc1ccccc1OCc1nc2ccc(S(=O)(=O)N3CCOCC3)cc2[nH]1	–	–	–	39.8µM	–	21.2	?	–	–
O=S(=O)(/N=C(/Sc1ccccc1)c1ccccc1)c1ccccc1	–	–	–	79.4µM	–	8.44	?	–	–
O=S(=O)(/N=C(/Sc1ccc(Cl)cc1)c1ccccc1)c1ccccc1	·	–	·	35.5µM	·	3.55	11.2µM	–	–
Cc1cccc2c1c1ccc3c(c1n2C)C(=O)C=CC3=O	–	?	–	22.4µM	–	9.47	12.6µM	7.31µM	8.91µM
c1ccc(Cc2nn3c(COc4ccccc4)nnc3s2)cc1	–	–	–	79.4µM	?	23.8	?	–	–
COC(=O)CSC1=NS(=O)(=O)c2ccccc21	–	–	–	32µM	–	8.4	?	–	–
Cc1ccc(-c2nn(-c3ccccc3)cc2C=C2C(=O)CC(C)(C)CC2=O)cc1	–	?	?	25.1µM	–	?	3.55µM	–	–
SMILES	PGK inhibitor	Pin1 inhibitor	GLS inh	VDR inh	Tb PFK inh	VDR confirm	VDR FP fluor	VDR bla	VDR cytotox
CC1=NNC(=O)/C1=C\c1cn(-c2ccccc2)nc1-c1ccc(Cl)cc1	–	–	–	12.6µM	–	?	11.2µM	?	20.6µM
CCCn1ncc(CN2CCC(C(=O)Nc3cccc(-c4cccc(F)c4)c3)CC2)c1C	–	–	–	–	–	·	·	·	·
O=C(CCC(=O)N1CCN(S(=O)(=O)c2ccc([N+](=O)[O-])cc2)CC1)N1CCOCC1	–	–	–	–	–	·	·	·	·
NC(=O)c1c(N)sc2c1CCCCC2	–	–	–	79.4µM	?	17.8	14.1µM	–	–
CC(=O)Nc1sc(N/N=C\c2ccccc2)nc1-c1cccs1	–	–	?	31.6µM	–	3.36	?	–	–
O=C1C=Cc2cccc3ccc(O)c1c23	–	?	–	–	·	·	·	·	·
C=C1C(=O)C=C2CN(C(=O)c3ccccc3)[C@@](Cc3ccc(F)cc3)(C(=O)OC)[C@@H]12	–	–	–	?	–	·	·	·	·
CN(C)C1=NCCN1CCc1cccc(F)c1	–	–	–	–	–	·	·	·	·
O=C(/C=C/c1c(F)cccc1Cl)c1ccc(F)cc1	–	–	–	44.7µM	–	10.6	8.91µM	–	–
O=C(CSC1=NS(=O)(=O)c2ccccc21)Nc1ccccc1	–	–	–	16µM	–	11	–	–	–
COc1ccc(N=C2C(=O)Nc3ccccc32)cc1	–	–	–	–	–	·	·	·	·
COc1cccc(C2C(C(=O)Nc3ccccc3)=C(C)N=c3s/c(=C/c4ccc(OCC(=O)O)cc4)c(=O)n32)c1 (stereo unspecified)	–	–	–	–	–	·	·	·	·
CCc1ccc(S(=O)(=O)/N=C2\C=CC(=O)c3ccccc32)cc1	·	·	·	·	–	·	·	·	·
O=C(O)CSc1cc(NS(=O)(=O)c2ccc(Cl)cc2)c2ccccc2c1O	–	?	–	3.55µM	–	29.9	?	?	?
CCOc1ccccc1NC(=O)Cn1nnc2sc3c(c2c1=O)CCC(C(C)(C)C)C3 (stereo unspecified)	·	–	–	–	·	·	·	·	·
O=[N+]([O-])c1ccc(Cl)c(S(=O)(=O)/N=C(/Sc2ccc(Br)cc2)c2ccccc2)c1	·	–	·	?	·	7.08	5.01µM	–	–
CCOc1c(Cl)cc(CNc2ccc3[nH]c(=O)[nH]c3c2)cc1OC	–	–	–	–	·	·	·	·	·
CCOC(=O)c1ccc(N=Cc2nc(-c3ccccc3)oc2OC(C)=O)cc1	–	–	–	17.8µM	?	4.23	?	–	–
COc1ccc(-n2c(SCC#N)nc3c(sc(=S)n3-c3ccccc3)c2=O)c(OC)c1	–	–	–	25µM	–	8.4	?	–	–

Screens (PubChem)
